Assay outcomes: PubChem, several laboratories
Compounds with a hit are over-represented: about 1.2% of the library has one in this group of screens.
Neddyl block – cullin neddylation inhibition | P61081+Q13564 | TR-FRET cullin neddylation, biochemical | inhibition, % at 25 µM | 360,000 tested, 0.58% active; in the data active = inhibition above about 36%
NOD2-RIPK2 inh – blocks binding of human NOD2 to RIPK2; inhibition, % at 4.98 µM; CHO BLA complementation NOD2-RIPK2, CCF4 ratio; 360,000 tested, 0.38% active; in the data active = inhibition above about 21%;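 also: 0% = vehicle only and 100% = reference blocker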
TLR9-MyD88 inh – inhibitors of human TLR9-MyD88 binding. CHO BLA complementation TLR9-MyD88, CCF4 FRET ratio. inhibition, % at 4.98 µM. AID 504734. 340,000 tested, 0.21% active. Q9NR96+Q99836;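 active = inhibition above the mean over all tested compounds plus 3 SD, cut at about 21% in these data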;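 also: 0% = DMSO only wells and 100% = clavulanate BLA inhibitor control wells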
GC-B act – GC-B (human) receptor activation | P20594 | activation, % at 10 µM | 370,000 tested, 0.11% active | HEK293-GC-B cells, CNP EC30, cGMP TR-FRET; 0% at EC30 CNP, 100% saturating CNP;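 active = activation at 10 µM reaching about 35% in either raw or pattern-adjusted values, limit read from the data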
TLR4-MyD88 BLA – inhibitors of human TLR4-MyD88 binding; HeLa CL3-4 TLR4/MyD88 BLA complementation, FRET ratio; inhibition, % at 8.4 µM; 200,000 tested, 0.18% active; AID 861; in the data active = inhibition above about 25%;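 also: 0% = vehicle and 100% = reference inhibitor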
NPR1 activator – GC-A (human) enzyme activation | HEK293 GC-A cells, cGMP TR-FRET, EC30 ANP; 0% at EC30 ANP, 100% saturating ANP | P16066 | activation, % at 10 µM | 370,000 tested, 0.14% active; in the data active = activation above about 40%
* marks the source's active call; other numbers are inactive results; nt = no result shown.

SMILES | Neddyl block | NOD2-RIPK2 inh | TLR9-MyD88 inh | GC-B act | TLR4-MyD88 BLA | NPR1 activator
COC(=O)c1ccc2nc(-c3ccc(C)cc3)c(Cc3ccc(C)cc3)n2c1 | nt | 5 | nt | 50* | nt | 34
CCOc1ccc(NC(=O)c2cc(-c3ccc(Cl)cc3)nc3ccccc23)cc1 | nt | nt | nt | 9 | nt | -3
CCOc1cc(/C=C2/C(=O)ON=C2C)ccc1OCc1ccc(F)cc1 | 0 | 1 | -4 | 35* | 18 | 42*
N#Cc1c(C(F)(F)F)cc(-c2ccco2)nc1SCc1ccccn1 | 12 | 10 | 16 | 1 | -6 | 2
CN(Cc1ccco1)c1ncnc2ccc(-c3ccoc3)cc12 | 39* | -1 | -7 | 4 | nt | 0
O=C1/C(=C\c2ccccc2)CCC/C1=C/c1ccccc1 | 13 | -2 | -6 | 0 | nt | -3
CCN(CC)C(=O)c1sc2nc(-c3cccs3)cc(-c3ccc(Cl)cc3)c2c1N | -47 | -9 | 18 | -7 | 7 | -1
O=C(CC1CCCC1)N1CC[C@H]2[C@H](CCCN2Cc2cc(F)cc(F)c2)C1 | nt | nt | nt | 5 | nt | 1
CCN(CC)CCOC(=O)c1ccc(N/C=C(/C#N)c2nc(-c3ccc(OC)c(OC)c3)cs2)cc1 | 64* | -1 | 11 | -1 | nt | 13
CC(NS(=O)(=O)c1ccccc1)C1CC2CCC1C2 (configuration not stated) | 3 | -1 | -6 | -2 | nt | 4
COc1cccc(C2c3[nH]c4ccccc4c3C[C@H]3C(=O)N(c4ccccc4C(=O)N4CCC(C(=O)O)CC4)C(=O)N23)c1 (some centres not stated) | 11 | -1 | -10 | 51* | nt | 37
COC(=O)[C@]12C[C@H](CC(=O)NCCC(C)C)C(=O)N(Cc3cccc4ccccc34)C1=C[C@H](C(C)(C)C)O[C@@H]2C | nt | nt | nt | -12 | nt | -3
CCOC(=O)C1CCN(C(=O)c2ccc3c(=O)n4nc(Nc5ccccc5)sc4nc3c2)CC1 | 25 | -4 | -11 | 40* | nt | 34
O=c1[nH]c2ccccc2nc1/C=C/c1ccccc1 | 42* | 0 | -12 | -4 | -15 | 1
CCOC(=O)Cc1nc(N2CCN(CCO)CC2)c2c(C)c(C(=O)OCC)sc2n1 | nt | nt | nt | 4 | nt | 5
CCC[C@H]1[C@@H](NC(=O)C(c2ccccc2)c2ccccc2)CC[C@@]23CCCN2C(=O)CCC[C@@H]13 | nt | nt | nt | -28 | nt | -30
Cc1ccc(C(=O)/C=C/c2c[nH]c3ccccc23)cc1 | 16 | 25* | 16 | -9 | 25 | 5
CNC(=S)N1CCN(c2c(F)cc3c(=O)c(C(=O)O)cn(C4CC4)c3c2OC)CC1C (configuration not stated) | nt | -7 | -7 | 1 | 1 | 1
COc1cccc(/C=C2\CC3(OC(=O)C(C)(C)C)CCCN2C3)c1 (configuration not stated) | nt | nt | nt | 3 | nt | 2
CCC[C@@H](/C=C/C(=O)OC(C)(C)C)Sc1ccc(OC)cc1 | nt | nt | nt | 1 | nt | -8
O=C(c1ccc(Cl)c(Cl)c1)c1cc(-c2ccccn2)c(N2CCOCC2)s1 | -111 | 24* | 11 | -5 | 22 | 8
COCC#Cc1cnc2c(c1)C(=O)N([C@@H](C)CO)C[C@H](C)[C@H](CN(C)C(=O)c1ccc3c(c1)OCO3)O2 | nt | nt | nt | 2 | nt | 1
COc1cccc(C2C=C(c3ccc(OC)cc3OC)Nc3nnnn32)c1 (configuration not stated) | nt | 31* | 46* | nt | 8 | nt
COC(=O)c1cc(/C=C/c2ccccc2)on1 | -1 | 2 | 3 | 6 | 14 | 59*
CCN(CC(=O)NCc1cccs1)C(=O)/C=C/c1cccc(OC)c1OC | 46* | -38 | -9 | -3 | nt | 1
N=c1c2c(ccn1CCCc1ccccc1)Oc1ccc3ccccc3c1C2c1ccccc1 (configuration not stated) | nt | nt | nt | -26 | nt | -33
CC(=O)c1ccc(Nc2c3c(c(C#N)c4nc5ccccc5n24)CCC3)cc1 | nt | nt | nt | nt | -1 | nt
